# Measurements: PubChem BioAssay AID651998 (The Scripps Research Institute Molecular Screening Center, 2013)
# Tested on: LYPLA1
# Test: LYPLA1 enzyme kinetics with inhibitors – biochemical, substrate-based fluorescence, Ki, Km, late-stage follow-up (AID 651998)
# Details: recombinant LYPLA1, resorufin acetate hydrolysis fluorescence, Ki from Cheng-Prusoff
smiles,measurement,value
O=C(CN1CCN(C(=O)c2ccco2)CC1)Nc1cc(C(F)(F)F)ccc1Cl,Ki,300 nM
